Measurements taken from PubChem BioAssay AID1903 (Southern Research Specialized Biocontainment Screening …, 2009).
Several values for one entry are separate records, joined by “and”; a condition that tells them apart may be missing. Identical values can stand only once. In all, about 310,000 compounds went through this assay and about 1,200 (0.39%) were called active. How the calls were made is not given here. The list is a sample of the results. Results with a measured potency or affinity are listed apart.

Each compound was assayed against Large T antigen (Simian virus 40) (UniProt P03070) (assay: TAg ATPase/helicase activity blockers – biochemical (AID 1903)). Conditions: SV40 large T antigen ATPase/helicase inhibition assay; at 20 µM; hits give high values.
Chain of Large T antigen (Simian virus 40) (P03070 whole entry, looked up): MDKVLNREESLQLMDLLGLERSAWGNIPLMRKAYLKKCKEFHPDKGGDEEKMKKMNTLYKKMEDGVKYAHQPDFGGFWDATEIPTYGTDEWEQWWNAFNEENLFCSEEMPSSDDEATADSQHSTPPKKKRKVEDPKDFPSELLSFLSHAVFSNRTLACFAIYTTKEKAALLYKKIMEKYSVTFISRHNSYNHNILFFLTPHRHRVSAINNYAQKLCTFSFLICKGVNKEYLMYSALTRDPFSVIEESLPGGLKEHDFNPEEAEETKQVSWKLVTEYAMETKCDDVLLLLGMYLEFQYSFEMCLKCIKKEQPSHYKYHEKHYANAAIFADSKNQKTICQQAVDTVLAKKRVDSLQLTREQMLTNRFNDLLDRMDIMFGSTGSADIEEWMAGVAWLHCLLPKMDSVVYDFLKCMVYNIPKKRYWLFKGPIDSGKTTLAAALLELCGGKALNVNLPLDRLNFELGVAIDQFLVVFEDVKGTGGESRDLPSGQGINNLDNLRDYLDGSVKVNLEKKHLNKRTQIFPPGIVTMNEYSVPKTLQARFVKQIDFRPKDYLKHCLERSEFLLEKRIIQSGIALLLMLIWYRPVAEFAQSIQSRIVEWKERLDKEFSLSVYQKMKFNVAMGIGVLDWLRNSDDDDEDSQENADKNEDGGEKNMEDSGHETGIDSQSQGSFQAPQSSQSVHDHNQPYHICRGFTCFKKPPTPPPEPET

inhibition, inactive:
Cc1ccc(/C=C2\CCOC2=O)cc1 10.9%
O=C1OCC/C1=C\c1ccccc1 6.44%
CC(NC(=O)c1cc(S(=O)(=O)N2CCCC2)cn1C)c1ccccc1 (stereo unspecified) 5.41%
CN1C(C(=O)NCCc2cccs2)CC2Cn3c(nc4ccccc43)C21 (stereo unspecified) 21.1%
CCc1ccc2nc(N)sc2c1 9.15%
CCc1ccc2nc3nc(C)cc(C)c3c(N)c2c1 17.6%
CC1(C)Cc2nc3n[nH]c(N)c3cc2CO1 -1.93%
Nc1[nH]nc2nc3ccccc3cc12 36%
Cc1ccc2cc3c(N)c4c(C)ccc(C)c4nc3nc2c1 1.71%
Cc1cc2cc3c(=O)[nH]c(=O)[nH]c3nc2cc1C -1.5%
CCn1cc(CNC(=O)c2cc(-c3ccccc3OC)nc3ccccc23)c(C)n1 4.15%
O=C(c1ccc(Cl)cc1)c1oc2ccccc2c1CS(=O)(=O)c1ccccc1 1.36%
c1ccc(Oc2ccc3ccccc3n2)cc1 7.16%
COc1ccc(N(CC(=O)N2CCOCC2)S(C)(=O)=O)cc1OC 4.22%
CCCCn1c(=O)[nH]c(=O)c2c(C(=O)OCC)cc(-c3cccs3)nc21 4.89%
Cc1cc(NC(=O)c2cc(C(C)C)on2)nn1Cc1ccc(Cl)cc1 -0.65%
COC(=O)c1[nH]c2cccc(OC)c2c1NC(=O)CCN1CCSCC1 2.77%
CCN(CC)C(=O)C1CCC(CNS(=O)(=O)c2cccc3nsnc23)CC1 (stereo unspecified) 5.44%
COc1ccccc1C(=O)NCCC(=O)Nc1nc2ccccc2[nH]1 10.6%
CCCCN1C(=O)/C(=C(/C#N)C(=O)N2CCCC2)c2ccccc21 7.04%
CCOC(=O)/C(C#N)=C1/C(=O)N(Cc2ccccc2)c2ccccc21 11%
O=C(CN1C(=O)C2CCCCC2C1=O)Nc1nc(-c2ccc(F)cc2)cs1 (stereo unspecified) 12.1%
COc1ccc(Nc2cccc(Cl)c2)c(C(=O)O)c1 33.4%
COc1ccc(Nc2ccccc2C(=O)O)cc1 31.6%
COc1cc(/C=N/Nc2ccccn2)cc(OC)c1O 29.8%
COc1ccc(/C=N/Nc2nc(=O)[nH]nc2C)cc1OC 13.7%
COc1cc(/C=N/Nc2nc(C)cc(=O)[nH]2)ccc1O 35.4%
COc1ccc(/C=N/Nc2ccccn2)cc1OC 9.61%
COc1cc(/C=N/Nc2ccc(C(=O)O)cc2)ccc1O 29.4%
COc1ccc(/C=N/Nc2ccccn2)cc1O 36.9%
Cn1c(N/N=C\c2cccc(O)c2)cc(=O)n(C)c1=O -5.57%
COc1ccc(/C=N/Nc2cc(=O)n(C)c(=O)n2C)cc1OC 9.25%
CC(=O)c1sc(NC(=O)COc2ccccc2)nc1C 3.21%
CC(C)CCNC(=O)C(=O)Nc1cc2c3c(c1)CCC(=O)N3CCC2 -2.67%
COC(=O)c1ccc(CNC(=O)C23CC4CC(CC(C4)C2)C3)cc1 -3.62%
CCCCc1oc2c(c(=O)c1C)C(=O)CC(c1ccccc1)C2 (stereo unspecified) 4.52%
CCC(=O)N1CCN(c2ccc(NC(=O)c3ccc(C#N)cc3F)cc2Cl)CC1 6.06%
CCc1ccc(NC(=O)C(=O)N/N=C(\C)CC(=O)Nc2ccccn2)cc1 11.4%
CCC(NC(=O)c1ccc(C#CC2(O)CCCCC2)cc1)C(=O)O (stereo unspecified) 8.73%
Oc1ccc(/C=N/NC2=NCCCCC2)cc1 25.1%
CCc1nnc(N/N=C/c2ccc(O)c(OC)c2)n1N 38%
COc1cccc2c(N/N=C/c3ccccc3)cc(C)nc12 4.18%
COc1cc(/C=N/Nc2ccccc2)ccc1O 27.7%
COc1cc(/C=N/Nc2nn3cnnc3c3ccccc23)ccc1O 8.69%
COc1ccc(OC)c(/C=N/Nc2nncn2/N=C/c2cc(OC)ccc2OC)c1 12.7%
COc1ccc(/C=N/Nc2cc(C)nc3c(C)cccc23)cc1 4.3%
COc1ccc(/C=N/NC2=NCCCCC2)cc1 -2.48%
CCc1ccc(NC(=O)C2CCN(S(=O)(=O)c3ccc4c(c3)N(C(C)=O)CCO4)CC2)cc1 -0.74%
Cc1ccc(S(=O)(=O)NCCCN2CCCC2)cc1 13.3%
c1ccc(CNc2nc3ccccc3n2CCN2CCOCC2)nc1 7.87%
Cc1ccc(NC(=O)c2nc[nH]c2C(=O)N2CCC(C)CC2)cc1 9.16%
O=C(Cn1nc(-c2cccs2)ccc1=O)Nc1ccc(Br)cc1 3.47%
O=C1CC(C(=O)Nc2ccc(Cl)cc2[N+](=O)[O-])C2(CCCCC2)O1 (stereo unspecified) 6.86%
COc1ccccc1OCc1nn[nH]n1 11.9%
CCC1CCCCN1CCCNC(=O)c1cc2c(=O)[nH]c3ccccc3c2n1C (stereo unspecified) 8.49%
O=C(Nc1c(Cl)cc(Cl)cc1-c1nc2ccccc2s1)c1ccc(Br)o1 6.8%
COC(CN(C)C(=O)c1ccc(CS(=O)(=O)c2ccccc2C)o1)OC 6.06%
Cc1nnc(-c2ccccc2)c[n+]1[O-] 2.44%
Oc1c(Br)cc(/C=N/n2c(-c3ccccc3)n[nH]c2=S)c(O)c1Br 30.1%
Oc1c(Br)cc(/C=N/n2c(-c3ccccc3)n[nH]c2=S)cc1Br 29.7%
CCOC(=O)N/N=C(/C)c1ccc(N2C(=O)C3CCCCC3C2=O)cc1 (stereo unspecified) 11.8%
O=C(O)c1ccc(N(Cc2ccccc2)S(=O)(=O)c2ccccc2)cc1 1.43% and 0.12%
CN(C[C@H](Cc1ccccc1)N(C[C@H](Cc1ccccc1)N(CCc1cc(C(F)(F)F)cc(C(F)(F)F)c1)N=O)N=O)N=O 0.235%
Cc1c(NC(=O)CN2CCN(c3ccc(F)cc3)CC2)c(=O)n(-c2ccccc2)n1C 6.05%
O=C(CN1CCN(c2ccc(F)cc2)CC1)Nc1ccc2c(c1)OCCO2 8.68%
COc1ccc(N2CCN(CC(=O)Nc3sccc3C#N)CC2)cc1 8.41%
N#Cc1ccsc1NC(=O)CN1CCN(c2ccccc2)CC1 9.52%
O=C(CN1CCN(c2ccccc2)CC1)Nc1ccc2c(c1)OCCO2 -0.06%
Cc1cc(C)cc(OCC(=O)OCC(=O)Nc2c(C)n(C)n(-c3ccccc3)c2=O)c1 15.2%
Cc1c(NC(=O)CN2CCN(c3ccccc3)CC2)c(=O)n(-c2ccccc2)n1C 3.86%
CCC(=O)c1ccc(OCC(=O)OCC(=O)Nc2c(C)n(C)n(-c3ccccc3)c2=O)cc1 12.3%
